Compounds with a hit are over-represented: about 4.8% of the library has one in this group of screens.
DAX1 inh-1 – inhibitors of human orphan nuclear receptor DAX1 (NR0B1); actives 0.99% (n = 340,000); inhibition, % at 6.75 µM; HEK293 Gal4-DAX1 luciferase reporter, luminescence; P51843;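 active = inhibition above the mean over all tested compounds plus 3 SD, cut at about 4.2% in these data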;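 also: 0% = DAX1-transfected cells with DMSO and 100% = empty-vector control cells with DMSO; inhibition shows as a rise in luminescence from relieved DAX1 repression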
Target sequence (P51843 207-470 limits assumed): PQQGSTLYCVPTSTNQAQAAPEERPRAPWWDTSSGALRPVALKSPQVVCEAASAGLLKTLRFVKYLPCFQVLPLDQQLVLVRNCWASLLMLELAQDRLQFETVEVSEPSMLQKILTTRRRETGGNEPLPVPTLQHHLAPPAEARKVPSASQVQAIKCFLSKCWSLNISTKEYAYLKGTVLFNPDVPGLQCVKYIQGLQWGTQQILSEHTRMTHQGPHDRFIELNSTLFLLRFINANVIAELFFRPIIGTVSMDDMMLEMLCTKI
DAX1 inh-2 – blocks DAX1 repression of SF-1 activated StAR promoter; HEK293T StAR-luciferase reporter, SF-1/DAX-1 repression relief; inhibition, % at 6.8 µM; actives 1.1% (n = 370,000); AID 652010;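 active = inhibition above the mean over all tested compounds plus 3 SD, cut at about 3.6% in these data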;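 also: 0% = DAX-1 cells with DMSO and 100% = cells lacking DAX-1 with DMSO; higher inhibition means more luminescence from relief of DAX-1 repression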
hgDAF12 agonist – activates the H. glycines DAF-12 receptor ligand-binding domain; actives 1.8% (n = 370,000); activation, % at 6.8 µM; HEK293 GAL4-hgDAF12 UAS-luciferase reporter, agonist luminescence; normalized to butyrate control; AID 687014;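 active = activation above a cutoff set at the mean of all screened compounds plus 3 SD, cut at about 10% in these data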;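 also: 0% = DMSO wells and 100% = sodium butyrate wells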
ssDAF12 agonist – activators of S. stercoralis DAF-12 nuclear receptor | HEK293 ssDAF-12/GRIP1 lit1-tk-luc reporter, luminescence; % of 3 µM dafachronic acid response | activation, % at 6.8 µM | actives 1% (n = 370,000) | AID 652126;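 active = activation above the mean over all tested compounds plus 3 SD, cut at about 0.9% in these data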;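 also: 0% = DMSO-only wells and 100% = 3 µM delta7-dafachronic acid wells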
hcDAF12 agonist – activates DAF-12 receptor from parasite H. contortus. actives 1.4% (n = 370,000). HEK293 hcDAF-12 lit1-tk-luc reporter, luminescence; 0% DMSO, 100% Δ7-dafachronic acid. activation, % at 6.8 µM. AID 652067;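 active = activation above the mean of all tested compounds plus 3 SD, cut at about 5.5% in these data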;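 also: 100% = response to 3 µM Δ7-dafachronic acid high control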
SMARCA2 act – activators of SMARCA2 function | activation, % at 9.1 µM | actives 1% (n = 370,000) | AID 652017 | MG213 cells, MMTV-luciferase reporter, dexamethasone, overnight; in the data active = activation above about 7.8%;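 also: 0% = vehicle wells and 100% = reference activator wells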
DAX1 conf – confirmation of human DAX1 (NR0B1) inhibitors; shares compounds with DAX1 inh-2; HEK293T StAR-promoter luciferase reporter, SF-1/DAX-1 repression; inhibition, % at 6.8 µM; actives 87% (n = 2,400);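 active = inhibition above the average of every tested compound plus 3 SD, cut at about 3.8% in these data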;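 also: 0% = DAX-1 cells with DMSO and 100% = no DAX-1 control cells with DMSO; active compounds raise luminescence by relieving repression of the StAR reporter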
SF1 mutant ctr – nonselective inhibitor or artifact in SF-1 mutant DAX1 counter-screen; shares compounds with DAX1 inh-2; HEK293 StAR-luciferase, SF-1 AF2 mutant, luminescence; inhibition, % at 6.8 µM; actives 78% (n = 2,400); AID 652136;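 active = inhibition above the mean of all tested compounds plus 3 SD, cut at about 3% in these data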;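 also: 0% = DAX-1 transfected cells with DMSO and 100% = cells without DAX-1 with DMSO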
SMARCA2 conf – SMARCA2 activation, confirmation screen; AID 652260; activation, % at 9.1 µM; MG213 cells, MMTV-luciferase with dexamethasone, luminescence, overnight; MG213 cells expressing E1A, Rb sequestered; DMSO wells 0%, reference activator 100%; actives 30% (n = 3,500); shares compounds with SMARCA2 act;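 active = activation above its plate's cutoff, the mean activation of tested wells plus 3 SD, cut at about 7.9% in these data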
VP16 Luc act – GAL4-VP16 reporter activation counter-screen; shares compounds with SMARCA2 act; HEK293 GAL4-VP16 pG5luc reporter, luciferase luminescence; scaled: DMSO wells 0%, SAHA wells 100%; activation, % at 9.1 µM; actives 41% (n = 3,500); AID 686939;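 active = activation above the solvent-only control well mean plus 3 SD, averaged across control plates, cut at about 5.2% in these data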
LXR ag – counter-screen for hcDAF-12 agonists: agonists of human LXR-beta | AID 743027 | HEK293 Gal4-LXR tk-luc reporter, luminescence, 24 h; normalized: DMSO 0%, positive control 100% | activation, % at 6.8 µM | shares compounds with hcDAF12 agonist | 3,400 tested, under 10 active;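 active = mean percent activation of the reporter above a cutoff set as the average over tested compounds plus their standard deviation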
Target sequence (P55055 whole entry, looked up, the tested form may be a part): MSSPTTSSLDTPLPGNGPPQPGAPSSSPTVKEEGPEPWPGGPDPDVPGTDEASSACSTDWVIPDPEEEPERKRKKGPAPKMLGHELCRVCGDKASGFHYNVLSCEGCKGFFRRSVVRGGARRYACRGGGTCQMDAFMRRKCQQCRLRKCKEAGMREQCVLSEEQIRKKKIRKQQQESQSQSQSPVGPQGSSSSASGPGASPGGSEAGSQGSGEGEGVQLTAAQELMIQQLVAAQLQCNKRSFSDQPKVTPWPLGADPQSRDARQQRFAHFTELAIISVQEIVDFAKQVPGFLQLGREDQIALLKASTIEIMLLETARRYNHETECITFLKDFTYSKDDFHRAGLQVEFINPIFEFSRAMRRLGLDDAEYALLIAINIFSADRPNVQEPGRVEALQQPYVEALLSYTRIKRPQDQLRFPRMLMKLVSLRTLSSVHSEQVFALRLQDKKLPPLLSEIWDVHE
hcDAF12 conf – confirmation of H. contortus DAF-12 agonists; shares compounds with hcDAF12 agonist; HEK293 hcDAF-12 lit1-tk-luc reporter, luminescence; % of Δ7-dafachronic acid response; actives 61% (n = 3,400); activation, % at 6.8 µM;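 active = mean activation across triplicate tests above the threshold derived from the earlier primary screen, cut at about 5.5% in these data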;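 also: 0% = DMSO only wells and 100% = 3 µM Δ7-dafachronic acid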
hgDAF12 conf – hgDAF-12 agonism, confirmation assay | shares compounds with hgDAF12 agonist | HEK293 GAL4-hgDAF12 luciferase reporter, agonist mode; percent of butyrate response | activation, % at 6.8 µM | actives 80% (n = 3,300) | AID 743050;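 active = mean activation over triplicate wells above the hit cutoff derived from the earlier primary screen, cut at about 11% in these data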;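 also: 0% = DMSO low control and 100% = 2 mM sodium butyrate high control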
LXR ag 2 – LXR-beta agonism as DAF-12 counter-screen; HEK293 Gal4-LXR luciferase reporter, 24 h; shares compounds with hgDAF12 agonist; 3,300 tested, under 10 active; activation, % at 6.8 µM;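 active = mean activation of the triplicate above a set limit carried over from the primary screen, none filed active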
* = called active by the depositor; . = no result shown.

SMILES | DAX1 inh-1 | DAX1 inh-2 | hgDAF12 agonist | ssDAF12 agonist | hcDAF12 agonist | SMARCA2 act | DAX1 conf | SF1 mutant ctr | hgDAF12 conf | LXR ag 2 | others
O=C(CSc1nc2ccccc2c(=O)n1-c1ccc(F)cc1)NC1CCS(=O)(=O)C1 (centres undefined) | 1 | 0 | -1 | -1 | 0 | 0 | . | . | . | .
Cc1cccc(-n2ncc3c(NC(C)C)ncnc32)c1 | 1 | 6.6* | 17* | 0 | 1 | -2 | 11* | 8.2* | 18* | 1
COc1ccc(NC(=O)O/N=C/c2ccc(N(C)C)cc2)cc1 | 0 | 1 | 7 | 0 | 0 | 7 | . | . | . | .
CCN(Cc1cn(Cc2ccccc2)nn1)S(=O)(=O)c1ccc(F)cc1Br | . | -1 | -1 | -2 | -2 | -4 | . | . | . | .
O=C(Nc1nc2cc3c(cc2s1)OCO3)C1CCCCC1 | 1 | 12* | 14* | 0 | 9.8* | 2 | 15* | 7.7* | 16* | 1 | LXR ag=1;hcDAF12 conf=5
O=C(O)CC/C(=N/NC(=O)c1cccs1)c1ccccc1 | 3 | 5.8* | 14* | 1 | 9.6* | 9.2* | 3.8* | 3.3* | 11* | 0 | SMARCA2 conf=4;VP16 Luc act=2;LXR ag=0;hcDAF12 conf=2
CCOC(=O)C(=N/O)/C(C)=N/NC(=O)C(=O)Nc1cc(Cl)ccc1Cl | 0 | -1 | 0 | -1 | 1 | -2 | . | . | . | .
c1ccc2c(N3CCOCC3)nc(N3CCOCC3)nc2c1 | -1 | 0 | 1 | -1 | 0 | 1 | . | . | . | .
O=c1[nH]c(=O)n(C2CC(O)C(CO)O2)cc1Br (centres undefined) | 3 | 11* | 15* | -1 | 6.2* | -2 | 18* | 6.8* | 20* | 0
Cc1cccc(C(=O)OCC(=O)N2c3ccccc3CC2C)c1C (centres undefined) | 0 | -1 | 4 | -1 | -2 | -3 | . | . | . | .
CCCNC(=O)c1cccc(COCC(F)(F)F)c1 | -2 | 0 | 0 | -1 | 0 | -1 | . | . | . | .
O=C1c2ccccc2S(=O)(=O)N1CC1CC(c2ccc(Cl)cc2)=NO1 (centres undefined) | 2 | 4.8* | 15* | 0 | 6.7* | 2 | 14* | 7.5* | 14* | 1 | LXR ag=1;hcDAF12 conf=3
C/C(=N/NC(=O)c1cccs1)c1ccc(N2CCOCC2)cc1 | 4 | 4.7* | 20* | 0 | 6.0* | 3 | 4 | 2 | 5 | 0
COc1cccc(CN(C)C[C@H]2OCc3cnnn3CCCC(=O)N([C@H](C)CO)C[C@@H]2C)c1 | 1 | -1 | 3 | -1 | -1 | -5 | . | . | . | .
C[C@H](NC(=O)c1ccco1)C(=O)Nc1ccc2c(c1)OCO2 | 0 | 0 | -1 | -1 | 2 | -1 | . | . | . | .
COc1ccc(CN2CCN(C3CCC3)CC2CCO)c(F)c1 (centres undefined) | -2 | 0 | 2 | -1 | -2 | -3 | . | . | . | .
COC(=O)CSc1nc2ccc(C)cc2cc1C#N | 5.9* | 8.8* | 26* | 1.4* | 7.2* | 8 | 19* | 11* | 20* | 1 | LXR ag=1;hcDAF12 conf=4
CCCCc1c(O)nc(SCC(=O)N2CCOCC2)n(-c2ccc(C)cc2)c1=O | 1 | 0 | 0 | -1 | 1 | -2 | . | . | . | .
CCOC(=O)c1c(NC(=O)COC(=O)c2nccnc2N)sc(C(=O)N(C)C)c1C | 1 | 1 | 1 | -1 | -1 | -2 | . | . | . | .
COc1ccccc1CCNC(=O)c1ccc(OC)c(OC2CCN(C(C)C)CC2)c1 | 0 | 1 | 2 | -1 | 0 | 1 | . | . | . | .
CCOC(=O)c1sc2nc(NC(=O)C(C)(C)C)sc2c1C | 1 | 5.2* | 14* | 1 | 4 | 0 | 4.1* | 0 | 6 | 1
CC(=O)c1cccc(OCc2cc(C(=O)N3CCSCC3)no2)c1 | 1 | 4.8* | 14* | -1 | 4 | 1 | 6.6* | 6.3* | 15* | 0
COc1cc(OC)cc(C(=O)Nc2nc3ccccc3[nH]2)c1 | 1 | 0 | 8 | -1 | 3 | 0 | . | . | . | .
Cc1ccc2nc(-c3cccc(Br)c3)c(Cc3ccsc3)n2c1 | . | 4.5* | 15* | -1 | 3 | 9.5* | 3 | 1 | 5 | 0 | SMARCA2 conf=9.7*;VP16 Luc act=8.9*
CC(=O)Nc1ccc2oc(-c3ccccc3Br)nc2c1 | 0 | 5.5* | 15* | 0 | 8.3* | 3 | 13* | 4.7* | 16* | 1 | LXR ag=1;hcDAF12 conf=4
NNc1ncnc2c1cnn2-c1ccccc1 | 4 | 0 | 2 | 0 | 2 | 4 | . | . | . | .
CC(=O)Nc1ccc(NC(=S)Nc2ccccc2)cc1 | 0 | 0 | -2 | -1 | 1 | 0 | . | . | . | .
C=CCn1c(-c2csc(-c3ccccc3)n2)n[nH]c1=S | -1 | 0 | 2 | -1 | -1 | 2 | . | . | . | .
CCOC(=O)c1ccc(CNC(=O)c2cc(COc3ccccc3SC)on2)o1 | 2 | 5.4* | 15* | 0 | 4 | 6 | 8.8* | 4.5* | 18* | 1
O=C(Nc1ccc(-c2nc3cccnc3s2)cc1)c1ccco1 | 1 | 8.9* | 19* | 2.0* | 6.4* | 8.2* | 17* | 8.4* | 18* | 1 | SMARCA2 conf=4;VP16 Luc act=10*

Compound activity (PubChem)
